From PubChem
Rows were chosen to be rich in hits. Some 7.2% of all compounds tested hit in one or more screens of this group.
HCV inhibitor: qHTS Assay for Inhibitors of Hepatitis C Virus (HCV). Huh7.5.1 HCVcc-Cre infection, luciferase reporter, 44 h. Potency, µM (titrated, usually from 41.8 µM), for the others: at the highest dose activity change, negative = inhibition, hits mostly inhibitors. hit rate 3.4% among 340,000; also: potency is read from the fitted curve at half-maximal effect; % is scaled to controls: 0 for no effect and ±100 for the full control effect
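HCVcc-Cre virus at an moi near 0.5 was added right after compound to cells cultured 4 h from seeding (1,000 cells/well). Luciferase activity was determined 44 h later, 15 min after substrate addition at RT.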
RE007 growth inh: qHTS Assay for Inhibitors of the HIV-1 protein Vpr; S. pombe RE007 Vpr strain, BacTiter-Glo ATP luminescence, 24 h; Potency, µM (titrated, usually from 92.2 µM), inactives show at the top dose activity change, negative = less growth, usual class: inhibitors; hit rate 0.21% among 360,000; active = well fitted falling curve with a large enough effect; inconclusive = small, poorly fitted or top-dose-only effect; inactive = no such curve, though single readings can be large or run the other way; also: potency is read from the fitted curve at half-maximal effect; % is scaled to controls: 0 for no effect and ±100 for the full control effect; nearly all actives have a fitted effect of over 50% in size
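Fission yeast RE007 carrying one integrated HIV-1 vpr copy, seeded at OD 0.01 in PMG+AL medium with 23 nL pinned compound. Grown 24 h at 30 degrees; viability read by BacTiter-Glo luminescence after 5 min.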
Sm TGR block: qHTS Assay for the Inhibitors of Schistosoma Mansoni Peroxiredoxins. Schistosoma mansoni thioredoxin glutathione reductase (TGR), Q962Y6. purified TGR, DTNB reduction, TNB absorbance 405 nm. Potency, µM (series often up to 114 µM), without a hit: top-dose activity change, negative = inhibition, hits mostly inhibitors. hit rate 3% among 360,000; also: potency is read from the fitted curve at half-maximal effect; % is scaled to controls: 0 for no effect and ±100 for the full control effect; nearly all actives have a fitted effect of over 60% in size
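First, TGR (20 nM dispensed) and NADPH were mixed with compound. Second, a 15 min room-temperature incubation followed. Third, further NADPH and then DTNB were added to start the reaction. Finally, TNB absorbance was monitored kinetically.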
FMDV inh: High Throughput Screening for Foot and Mouth Disease Virus Antivirals. FMDV antiviral cell-based qHTS. Potency, µM (doses to about 57.9 µM), inactives show top-dose activity change, negative = inhibition, hits mostly inhibitors. hit rate 1.2% among 410,000. AID 1159524, 2015; calls by dose curve; tested in HEK293T cells; also: read-out not given here; potency is read from the fitted curve at half-maximal effect; % is scaled to controls: 0 for no effect and ±100 for the full control effect; nearly all actives have a fitted effect of over 45% in size
Marburg entry inh: qHTS for inhibitors of binding or entry into cells for Marburg Virus. Marburg virus pseudotyped entry inhibition, cell reporter. Potency, µM (titrated, usually from 37.8 µM), for the others: top-dose activity change, negative = inhibition, hits mostly inhibitors. hit rate 1.8% among 300,000; calls by dose curve; tested in HEK293 cells; also: potency is read from the fitted curve at half-maximal effect; % is scaled to controls: 0 for no effect and ±100 for the full control effect
Lassa entry inh: qHTS for Inhibitors of binding or entry into cells for Lassa Virus | Potency, µM (top dose mostly 37.9 µM), for the others: top-dose activity change, negative = inhibition, hits mostly inhibitors | hit rate 1.2% among 300,000 | Lassa virus pseudotype entry inhibition, cell reporter; calls by dose curve; tested in HEK293 cells; also: potency is read from the fitted curve at half-maximal effect; % is scaled to controls: 0 for no effect and ±100 for the full control effect; nearly all actives have a fitted effect of over 50% in size
G2M arrest HeLa: Cell cycle validation with wells to cells screening paradigm; shares compounds with Marburg entry inh; HeLa cell cycle G2/M arrest, Hoechst DNA content imaging; Potency, µM, most hits filed as inhibitors; hit rate 60% among 25; AID 2441, 2010
WI-38 tox: High Content Assay for Compounds that inhibit the Assembly of the Perinucleolar Compartment: WI-38 Cytotoxicity. shares compounds with Marburg entry inh. AID 2729, 2010. WI-38 normal lung fibroblasts, ATPLite luminescence ATP viability, 24 h. 120 tested, under 10 active. Potency, µM (top dose mostly 46.1 µM), for the others: top-dose activity change, negative = cytotoxicity, actives largely listed as inhibitors
PNC inh conf: High Content Assay for Compounds that inhibit the Assembly of the Perinucleolar Compartment: Confirmation of PNC Inhibition; AID 2730, 2010; shares compounds with Marburg entry inh; PC3M PTB-GFP, PNC prevalence imaging, 16 h; hit rate 50% among 120; Potency, µM (titrated, usually from 46.1 µM), without a hit: top-dose activity, negative = PNC inhibition, actives largely listed as inhibitors
PC3M caspase: High Content Assay for Compounds that inhibit the Assembly of the Perinucleolar Compartment: PC3M Caspase 3/7 Activation. shares compounds with Marburg entry inh. PC3M-GFP caspase 3/7 activation, luminescence, 24 h. activity change, positive = activation, % at 46.1 µM. 120 tested, under 10 active. AID 2731, 2010
Starred values were filed as active, the others as inactive; ? = inconclusive; . = not tested or not shown; ! = a repeat was not active; [ ] = dose if it differs, or a comment. Unless noted, calls follow the shape of the dose curve; as a rule, active = well fitted curve in the direction sought with a large enough effect; inconclusive = small, poorly fitted or top-dose-only effect, or another doubt; inactive = no such curve, though single readings can be large; an effect the other way counts as inactive or inconclusive.

SMILES	HCV inhibitor	RE007 growth inh	Sm TGR block	FMDV inh	Marburg entry inh	Lassa entry inh	others
Nc1nc(N)c2nc(-c3ccccc3)c(N)nc2n1	13%[8.37 µM]	-11%	4%	-21%	2.8µM*!	?	G2M arrest HeLa=10*
Cc1[nH]n(-c2ccccc2)c(=O)c1N=Nc1ccc2c(c1)OCCO2	1%	4%	1%	69%	.	.
COc1ccc(N2C(=O)CC(N3CCN(c4ccc(Cl)cc4)CC3)C2=O)cc1 (stereo unspecified)	7%	3%	45µM*	-28%	.	.
CCN1CCN(C(c2ccccc2Cl)c2c(O)cc(C)n(CCOC)c2=O)CC1 (stereo unspecified)	.	.	3.5µM*	-19%	.	-2%[46.1 µM]
Cc1ccc(S(=O)(=O)Nc2nc3n(n2)C(c2ccccc2Cl)C=C(c2ccccc2)N3)cc1 (stereo unspecified)	.	.	2%	0%	?	9%[46.1 µM]
Cc1cc(C(=O)N/N=C/c2cc(Br)cc(Br)c2OC(=O)c2ccccc2)n[nH]1	1%	.	-7%	.	-10%	?	WI-38 tox=-12%;PNC inh conf=?;PC3M caspase=4
C/C(=N\NC(=O)COc1ccc(C(C)(C)C)cc1)c1ccccc1	-23%	-3%	-1%	4%	-4%[46.1 µM]	-5%
CC(=O)c1ccc(NC(=O)Cn2cc(S(=O)(=O)Cc3cccc(Cl)c3)c3ccccc32)cc1	.	.	0%	34%	.	18%[46.1 µM]
COc1cc(NC(=S)NC(=O)c2ccc(C(C)(C)C)cc2)ccc1NC(=O)c1cccs1	?	0%	2%	-12%	?	1µM*	WI-38 tox=-10%;PNC inh conf=4µM*;PC3M caspase=1
CN(C)c1nc(OCCNC(=O)COc2ccccc2Cl)nc(N(C)C)n1	?	10%	-19%	-19%	-13%	-18%	WI-38 tox=2%;PNC inh conf=?;PC3M caspase=-4
CCN(CC(=O)NCc1ccc(Cl)cc1)C(=O)CSc1ccc(F)cc1	?	7%	2%	-11%	-22%	-2%
C=CCNC(=S)N/N=C(\C)c1ccccn1	-29%	?	?	?	0.26µM*	0.21µM*	WI-38 tox=-27%;PNC inh conf=5µM*;PC3M caspase=-3
Cn1c(NCCO)nc2c1c(=O)n(Cc1ccccc1Cl)c(=O)n2C	.	.	6%	-10%	28%[46.1 µM]	10%[46.1 µM]
N#CC1(C#N)C(c2ccccc2)OC23CCCCCC2C1(C#N)C(=N)O3 (stereo unspecified)	31%	-3%	25µM*	-7%	30%	-1%
COc1cccc(COc2cc(-n3cnc4ccccc43)sc2C(N)=O)c1	.	.	.	.	.	5µM*
N#C/C(=C(/O)CCl)c1nc(-c2ccccc2)cs1	?	-13%	?	-14%	-5%[46.1 µM]	3%
CC(=O)O[C@]1(C(C)=O)CC[C@H]2[C@@H]3C=C(Cl)C4=CC(=O)[C@@H]5C[C@@H]5[C@]4(C)[C@H]3CC[C@@]21C	7%	15%	-3%	?	?	16µM*
CC(=O)c1ccc(OCC(O)CN2CCN(Cc3ccccc3)CC2)cc1 (stereo unspecified)	-11%	0%	-1%	0%	.	.
CC(=O)Nc1nc(COc2ccccc2)cs1	16%	5%	1%	0%	4%	0%
COc1ccc(CCN2C(=O)c3[nH]nc(-c4ccccc4O)c3C2c2ccc(OC)cc2)cc1 (stereo unspecified)	.	.	-5%	-20%	-8%[46.1 µM]	?
COc1cc(SC)ccc1C(=O)N1CCN(c2ccccc2)CC1	-21%	4%	0%	-22%	-23%[46.1 µM]	13µM*
O=C(c1ccccn1)N(Cc1cccs1)C1(C(=O)NC2CCCCC2)CCCCC1	11µM*	26%	7%	-4%	?	-13%
CC(C)CCN(Cc1ccco1)C(=O)Cn1ncc2c([nH]c3ccccc32)c1=O	.	.	-27%	?	.	-16%[46.1 µM]
CCOC(=O)Cn1c(-c2nonc2NC(=O)c2ccccc2F)nc2ccccc21	?	4%	0%	-17%	0.28µM*	0.28µM*	WI-38 tox=?;PNC inh conf=4.5µM*;PC3M caspase=1
COc1ccc(-c2cc(C#N)nc(N3CCN(C)CC3)n2)cc1	13µM*	-8%	22%	-17%	?	14%	WI-38 tox=22%;PNC inh conf=?;PC3M caspase=-8
SMILES	HCV inhibitor	RE007 growth inh	Sm TGR block	FMDV inh	Marburg entry inh	Lassa entry inh	others
CCOC(=O)CN1C(=O)S/C(=C/c2cc(C)n(C)c2C)C1=O	-27%	-2%	.	57%	-19%[46.1 µM]	?
COc1cc(OC)c(NC(=O)c2cn(C)c(=O)c3cc(OC)c(OC)cc23)cc1Cl	.	.	-11%	6%	0%[46.1 µM]	1%[46.1 µM]
O=C(Nc1ccccc1N1CCCC1)c1ccc(Br)o1	?	15%	-28%	24%	3%	?
c1ccc2c(c1)[nH]c1c(N3CCN(C4CCCCC4)CC3)ncnc12	-9%	16%	7%	-23%	?	9%
O=C(c1cccnc1)C1CCCN(Cc2ccc3c(c2)CN(C(=O)c2cn4ccccc4n2)CCO3)C1 (stereo unspecified)	.	.	.	-12%	.	.
Cn1c(=O)[nH]c(=O)c2c1nc1n2CCN1c1ccccc1	.	.	-6%	1%	3%[46.1 µM]	4%[46.1 µM]
CSc1nnc2c3ccccc3n(CCc3ccccc3)c2n1	?	10%	0%	?	0.58µM*	1µM*	WI-38 tox=-4%;PNC inh conf=5µM*;PC3M caspase=-1
CN(c1cccc(NC(=O)CN(c2cccc(Cl)c2)S(=O)(=O)c2ccc(Cl)cc2)c1)S(C)(=O)=O	22µM*	3%	0%	0%	?	-19%
O=C(CSc1nnc(-c2c[nH]c3ccccc23)o1)N1CCCCC1	11%	4%	-3%	.	?	-15%
CC(C)Cn1c(N)c(C(=O)COC(=O)c2ccccc2F)c(=O)n(C)c1=O	11µM*	-8%	2%	-5%	-1%[46.1 µM]	-25%[46.1 µM]
